From PubChem BioAssay AID1117319 (Southern Research Institute, 2015)
Hit rate of the full screen: of about 260,000 compounds, about 1,500 (0.58%) were called active. Another 5% or so got no clear call; they are omitted.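 Rule for the calls: active = inhibition above a set limit at one or more doses, reproduced on every date tested; inconclusive = results disagree between test dates, or hit never tested in dose response; inactive = the rest.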 These entries were drawn from the full list. Results with a measured potency or affinity are listed apart.

Target: Virion infectivity factor (Human immunodeficiency virus type 1 group M subtype B (isolate BH10)) + Virion infectivity factor (Human immunodeficiency virus type 1 group M subtype B (isolate BRU/LAI)) + Virion infectivity factor (Human immunodeficiency virus type 1 group M subtype B (isolate PCV12)) + Virion infectivity factor (Human immunodeficiency virus type 1 group M subtype B (isolate HXB2)) + DNA dC->dU-editing enzyme APOBEC-3G (Homo sapiens) (UniProt P69720+P69721+P69722+P69723+Q9HC16)
Test: inhibitors of Vif binding to APOBEC3G peptide, primary screen, biochemical, TR-FRET, GST-Vif 1-94, biotin-A3G peptide, dose response retest (AID 1117319);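 note: Vif residues 1-94 fused to GST binding biotinylated APOBEC3G peptide 110-148; 0% = full assay without inhibitor and 100% = GST in place of GST-Vif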
Details: hits give high values

inhibition, inactive:
COc1ccc(CNC(=O)C(C)N(C)Cc2cccc(F)c2)cc1 (configuration not stated) -5.46%, CCNc1ccc(C(=O)NN=C2CCCC2)cc1[N+](=O)[O-] 4.6%, Cc1ccc(C)c(NC(=O)CSc2nc3[nH]ncc3c(=O)[nH]2)c1 8.18%, COc1cc(OC)c(-c2noc(C(=O)OC(C)(C)C)c2C(=O)OC(C)(C)C)c(OC)c1 -1.31%, COc1cccc(N2C(=O)/C(=C\c3cccs3)NC2=S)c1 7.97%, COc1ccccc1NC(=O)C(=O)N/N=C/c1ccc([N+](=O)[O-])s1 -6.16%, O=C1NC(=S)N/C1=C/c1cc2c(cc1[N+](=O)[O-])OCO2 -9.06%, COc1cccc(/C=C2/C(=O)NN(c3ccccc3)C2=O)c1 0.84%, COc1ccccc1N1C(=O)S/C(=C\c2ccc(C)s2)C1=O -7.12%, Cc1ccc(N2NC(=O)/C(=C\c3cc4c(cc3[N+](=O)[O-])OCO4)C2=O)cc1C 27.7%, O=C(/C=C/c1ccc([N+](=O)[O-])s1)N1CCN(c2ccccc2)CC1 2.14%, O=C1N/C(=C/c2ccc(Br)s2)C(=O)N1c1ccccc1 -0.93%, CCOC(=O)C1=C(CC)Nc2ccccc2N=C1NC(=O)c1ccc(S(=O)(=O)N2CCOCC2)cc1 -4.07%, O=c1nc2n(c3ccc([N+](=O)[O-])cc13)CCCCC2 -7.12%, CCOC(=O)N1CCC(NC(=O)c2cc(S(=O)(=O)N3CCc4ccccc43)cn2C)CC1 -4.57%, CCOC(=O)C1=C(C)N(C[C@@H]2CC[C@@H](Cc3ccc(-c4ccccc4)cc3)O2)C(=O)NC1c1ccc(SCc2ccco2)c([N+](=O)[O-])c1 (some centres not stated) 30.7%, Cc1nc2c(s1)sc1ccccc12 -4.72%, C=CC(=O)NC(C)(C)CCN1CCOCC1 0.07%, CCc1cccc(C)c1NC(=O)CO/N=C(\N)CC(=O)NC1CCCCC1 -0.04%, O=C1C=CC(=Nc2ccc3c(c2)C(=O)c2ccccc2-3)O1 -2.81%, O=[N+]([O-])c1ccccc1C=NNc1ccccc1 -8.57%, COc1ccc(CC(NC(C)=O)C(=O)NC2CCN(S(=O)(=O)c3ccccc3)CC2)c(OC)c1 (configuration not stated) 3.28%, O=C(COC(=O)C12CC3CC(CC(Br)(C3)C1)C2)N1CCOCC1 4.7%, Cc1cc(=O)oc2cc(OCC(=O)N3CCCc4ccccc43)ccc12 -3.74%, COCCCNc1nc2nonc2nc1N1CCC(C(C)N2CCOCC2)CC1 (configuration not stated) -10.9%, CN1CCN(C(=O)c2ccc3nc(-c4ccccc4)c(-c4ccccc4)nc3c2)CC1 5.63%, O=C(c1cccc(C(=O)N2CCN(c3ncccn3)CC2)c1)N1CCN(c2ncccn2)CC1 17.4%, O=C(c1ccco1)N1CCN(c2ncccn2)CC1 5.99%, CCN1CCN(C(=O)c2ccc3nc(-c4ccccc4)c(-c4ccccc4)nc3c2)CC1 -0.29%, O=C(COc1ccccc1)NC(Cc1c[nH]c2ccccc12)C(=O)O (configuration not stated) 7.79%, c1ccc(-c2noc(CCC3CCCC3)n2)cc1 -1.6%, Cc1c(C(=O)N2CCCCCC2)oc2ccccc12 30.7%, Cc1cc(C)nc(N/N=C/c2ccc(Cl)cc2)n1 -3.39%, Cc1cc(C)nc(NN=CC2=C(N3CCOCC3)/C(=C/c3ccc(Cl)cc3)CC2)n1 17.2%, CN(C)CCNC(=O)c1ccc(CS(=O)(=O)c2c(Cl)cccc2Cl)o1 3.4%, COC(CNC(=O)c1ccc(CS(=O)(=O)c2c(Cl)cccc2Cl)o1)OC -0.54%, CC(=O)c1cccc(NC(=O)N2CCCC2C(=O)NC2CCCCC2)c1 (configuration not stated) -4.16%, CCOc1ccc2nc(NC(=O)CSc3nc4c(c(=O)n(C)c(=O)n4C)n3C(C)C)sc2c1 18.8%, CCC(=O)c1ccc(N2CCN(C(=O)c3cccc(F)c3)CC2)c(F)c1 -9.86%, O=C(c1cccc(C(=O)N2CCN(c3ccccc3F)CC2)c1)N1CCN(c2ccccc2F)CC1 -8.59%, CCOC(=O)C1CCN(CC(O)COCc2ccc(Cl)cc2)CC1 (configuration not stated) 8.82%, O=S(=O)(/C=C/c1ccccc1)N1CCN(c2cccc(Cl)c2)CC1 -3.95%, Cc1ccc(C(=O)Nc2nc(-c3ccco3)c(-c3ccco3)s2)o1 23.7%, O=C(Nc1nc(-c2cccs2)c(-c2ccccc2)s1)c1ccco1 2.82%, O=C(Nc1ccc(F)cc1F)c1cc(-c2ccco2)on1 5.56%, O=C(Nc1nnc(-c2ccco2)s1)C1CC1 12.1%, COc1ccc(C(=O)Nc2nnc(-c3ccco3)s2)cc1 -3.84%, CS(=O)(=O)c1ccc2nc(NC(=O)c3ccco3)sc2c1 8.25%, O=C(NC(=S)Nc1nc2ccc(F)cc2s1)c1ccco1 9.98%, O=C(Nc1nnc(-c2ccco2)s1)C1CCCCC1 22.7%, COc1ccc(CNC(=O)N[C@@H](CC(C)C)C(=O)O)cc1OC -2.37%, CCCc1cc(=O)[nH]c(SCC(=O)NCC2COc3ccccc3O2)n1 (configuration not stated) -7.96%, COc1cnc(-c2ccccn2)[nH]c1=O 2.61%, O=C(Cn1nnc(-c2ccccc2F)n1)NCc1ccco1 10.4%, COc1ccc(CCNS(=O)(=O)c2ccc(OC)cc2)cc1 -5.66%, Cc1[nH]c2ccc(Br)cc2c(=O)c1CN1CCCCCC1 -12.9%, CC1CCCN(S(=O)(=O)Cc2ccc(Cl)cc2)C1 (configuration not stated) 4.49%, COc1ccc(COc2ccsc2C(=O)Nc2ccc(Cl)cc2)cc1 -8.53%, Cc1ccc2cccc(O)c2[n+]1[O-] 18.8%, [O-][n+]1cccc2cccc(O)c21 -10.3%, C/C(=N\NC=O)c1ccncc1 -3.47%, COc1ccc(CC(=O)N(C)C2CCCCC2)cc1S(=O)(=O)N1CCOCC1 1.22%, Cc1ccc2c(c1)c1c(n2C)C(=O)CCC1 -2%, Cc1ccc2c(C)c(C)c(=O)n(C)c2c1 -6.81%, Cc1cc(=O)n(C)c2ccccc12 -5.08%, COc1ccc2c(OC)cc(=O)n(C)c2c1 6.19%, Cc1ccc(C)c2c1c1ccccc1n2C -3.59%, COc1ccc2[nH]c(C)cc(=O)c2c1 -0.89%, COc1ccc2c(c1)c1ccccc1n2C 1.57%, COc1ccc2[nH]c3ccccc3c2c1 1.16%, Cc1c(NC(=O)c2cc(-c3ccccc3)nc3ccccc23)c(=O)n(-c2ccccc2)n1C -2.43%, CC1=C(C(=O)OCc2ccccc2)C(c2ccccc2Br)NC(=O)N1 (configuration not stated) -2.14%, COc1ccccc1C(O)(c1ccccc1)C(CN1CCOCC1)c1ccccc1 (configuration not stated) 3.77%, COc1ccc(NC(=O)c2cc(-c3ccccc3)nc3c2c(C)nn3-c2ccccc2)c(OC)c1 1.03%, COC(=O)Cc1[nH]nc2c1C(C1C=CCCC1)C(C#N)=C(N)O2 (configuration not stated) 7.26%, COc1ccc(C2/C=C\CN(C(=O)C3CC3)[C@H](Cc3ccccc3)C(=O)N2Cc2ccc(F)cc2)cc1 (some centres not stated) 7.45%, CC1CCN(C(=O)CSc2nnc(-c3ccncc3)n2C)CC1 8.77%, COc1cc(OC)cc(C(=O)NC2CCN(CCCOc3ccccc3)CC2)c1 -2.34%, CCN(CC(=O)Nc1ccc(NC(C)=O)cc1)C(=O)c1ccc2ccccc2c1 8.12%, Nc1c(C(=O)CSc2nnc(-c3ccccc3F)o2)c(=O)[nH]c(=O)n1C1CC1 -9.99%, CC(=O)n1c2ccccc2c2c1c1ccccc1n2C -6.7%, Cn1c2ccccc2c2c(=O)oc3ccccc3c21 -5.39%, CCOc1ccccc1NC(=O)Nc1cccc(S(N)(=O)=O)c1 1.28%, O=C(/C=C/c1ccccc1)c1ccc2c(c1)OCO2 -5.81%, Cc1sc2c(c1C)c(=O)n(-c1ccc(F)cc1)c(=O)n2CC(=O)NCc1ccco1 -4.06%, CCOc1ccc(-n2c(=O)c3c4c(sc3n(CC(=O)NCc3ccco3)c2=O)CCC4)cc1 -4.88%, CCOC(=O)N1C/C(=C\c2ccccc2)C(=O)/C(=C/c2ccccc2)C1 1.34%, C=CC(=O)N1C/C(=C/c2ccccc2)C(=O)/C(=C\c2ccccc2)C1 6.41%, CC(C)CCNC(=O)C(=O)NCc1ccccc1 21.7%, COc1ccc(NC(=O)CCSc2ccc(F)cc2)cc1 29.9%, COc1ccc(NC(=O)COC(=O)CCSc2ccccc2)cc1 -0.53%, CC(=O)c1ccc(OCc2cc(C(=O)N3CCC[C@H]3CO)no2)cc1 1.22%, CCn1c(COc2ccc3c(c2)OCO3)nnc1SCC(=O)c1ccccc1 9%, CCn1c(COc2ccc3c(c2)OCO3)nnc1SCC(=O)O -4.1%, O=C(/C=C/c1ccccc1Cl)Nc1ccccc1 -7.35%, COCCOc1ccc(C(F)(F)F)cc1N 16.5%, Nc1cc(OCC(F)(F)F)cc(OCC(F)(F)F)c1 2.81%
